From PubChem BioAssay (NCI) come the findings set out here.

This is part of a sample that, as a whole, favours compounds with a hit. Of some 83,000 tested, about 20% had one in any assay.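 A percent growth of 40 corresponds to 60% growth inhibition; 0 means no net growth; -100 means all cells died. Active threshold: below 10.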 The source made the active and inactive calls.

This assay deals with HS 578T breast. In words: NCI-60 one-dose screen, 48 h (100 = growth as untreated, 0 = no growth, -100 = all killed). The following applies: 10 µM unless noted.
As for `Nc1cc(C(=O)N/N=C\c2ccc(OC(F)F)c(OC3CCCC3)c2)nn1CC(O)c1ccccc1` (stereo unspecified), the growth is 109% (inactive).
For `Clc1ccc2[nH]cc(-c3nn4cc(-c5ccncc5)nc4s3)c2c1`, the growth was 31.2% (inactive).
As to `CN1CC[C@@H]2[C@@]3(C)CC[C@H](O)C(C)(C)[C@@H]3CC[C@@]2(C)[C@]2(C)CC[C@@]3(CO)CCC(C)(C)C[C@@H]3C12` (stereo partly specified), the growth was 79.2% (inactive).
Next, `Brc1cc(-c2cc(-c3ccc4c(c3)OCCO4)[nH]n2)cs1`: 61.1% (inactive).
The result for `NS(=O)(=O)c1ccc(Nc2nc(Nc3ccccc3)nc(N3N=C(c4ccc(Cl)cc4)CC3c3ccc(Cl)cc3)n2)cc1` (stereo unspecified) reads 78.8% (inactive).
The result for `O=C(N/N=C\c1ccc([N+](=O)[O-])cc1)c1ccc2nc(-c3ccc(Br)cc3)[nH]c2c1` reads 23.2% (inactive); that for `O=C(/C=C/c1cccc(C(F)(F)F)c1)Nc1cccc(C(F)(F)F)c1`, 93% (inactive); that for `Brc1cccc(-c2cc(-c3ccc4c(c3)OC=CO4)[nH]n2)c1`, 58.8% (inactive).
Consider `CCc1cc2c(cc1Cl)nc1c(=O)[nH]c(=O)nc-1n2CCOCC(C)C`, for which the growth is 98.2% (inactive).
Regarding `CCCCSC1=C(Cl)CN(c2ccccc2)C1=O`, the growth is 98.6% (inactive).
Next, `Brc1ccc(-c2cc(-c3ccc4c(c3)OC=CO4)n[nH]2)s1`: 92.2% (inactive).
The result for `O=c1c2cc(-c3ccc(F)cc3F)ccc2n(Nc2ccccc2)c(=O)n1-c1cccc(C(F)(F)F)c1` reads -3.07% (active); that for `CN1CCN(CCCCCC(=O)Nc2nc(-c3cccc(NS(=O)(=O)c4cccc5c(N(C)C)cccc45)c3)cs2)CC1`, 73.1% (inactive).
Consider `CCCCc1nc2c(N)nc3ccccc3c2n1Cc1cccc(CN)c1`, for which the growth is 67.2% (inactive).
Turning to `CCCCCCCCCCCC(=O)NC(C)(C)C(=O)N1CCCC1C(=O)NC(C)(C)C(=O)NC(C)(C)C(=O)N1CCCC1C(=O)NC(C)(C)C(=O)NC(C)(C)C(=O)N1CCCC1C(=O)NC(C)C(=O)NCCC(=O)NC(C)C(=O)NC(C)(C)C(=O)NC(C)(C)C(=O)NC(C)(C)C(=O)NCCC(=O)NC(C)(C)C(=O)NC(C)(C)C(=O)NC(C)(C)C(=O)NC(C)C(=O)NCCC(=O)O` (stereo unspecified), the growth is -69.8% (active).
Next, `NS(=O)(=O)c1ccc(Nc2nc(N/N=C/c3ccc4c(c3)OCO4)nc(Nc3ccccc3)n2)cc1`: 52% (inactive).
For the compound `O=[N+]([O-])c1ccc(NC(=S)NNC(=S)Nc2ccc(Br)cc2)cc1`, the growth was 107% (inactive).
The result for `Cc1cc(=O)[nH]c(O)c1C#N` reads 116% (inactive).
Next, `Cc1ccc(OCc2occc2C(=O)N2CCOCC2)cc1`: 104% (inactive); `O=C1C(SCc2ccccc2)=C(Cl)CN1c1ccccc1`: 104% (inactive); `COc1ccc(C2C(C#N)=C(/N=C/c3ccc(Cl)cc3)Oc3c2sc2c(C)cccc32)cc1` (stereo unspecified): -4.66% (active).
As to `CN(C)CCNc1ccc2ncc(C#Cc3cncc(C(=O)Nc4ccc(CN5CCN(C)CC5)c(C(F)(F)F)c4)c3)n2n1`, the growth was -16.1% (active).
The result for `CN1CCC[C@]2(C)[C@H]3CC[C@@H]4[C@@H]5[C@H]6OC[C@@]5(CCC6(C)C)CC[C@@]4(C)[C@]3(C)CC[C@H]2C1(C)C` reads 99% (inactive).
As for `COc1ccccc1/C=C/C(=O)c1nnn(-c2ccc(F)cc2)c1C`, the growth was 78.3% (inactive).
In the case of `CC(C)[C@H]1c2[nH]c3ccccc3c2C[C@H]2C(=O)N(CCCCCCC(=O)NO)CC(=O)N12`, the growth is 74.2% (inactive).
For `COC(=O)CCCNCCCn1ccc2cc(NCc3cccc(-c4ccccc4)c3C)ccc21`, the growth was 81.8% (inactive).
The result for `C=C(C=O)[C@@H]1CC[C@]2(C(=O)O)CC[C@]3(C)C(CC[C@@H]4[C@@](C)(CCC#N)[C@H](C(=C)C=O)CC[C@]43C)[C@@H]12` (stereo partly specified) reads 47.1% (inactive).
With `CC1(C)CC[C@]23CC[C@]4(C)[C@H](CC[C@@H]5[C@@]6(C)CC[C@H](NCO)C(C)(C)[C@@H]6CC[C@]54C)[C@H]2[C@H]1OC3`, the growth was 90.7% (inactive).
The result for `O=C1/C(=C/C=C/c2ccco2)SC(=S)N1Cc1ccccc1` reads 104% (inactive); that for `COc1ccc(/C=N/NC(=O)c2c(N)nn(C)c2Nc2ccccc2)cc1Oc1ccccc1`, 93.6% (inactive).
Next, `Cc1[nH]c(C(=O)Nc2ccc(S(=O)(=O)N3CCCCC3)cc2OCCOCCOCCOCCOCCOCCOCCOCCOCCOc2cc(S(=O)(=O)N3CCCCC3)ccc2NC(=O)c2[nH]c(C)c3c2CCCCC3=O)c2c1C(=O)CCCC2`: -17% (active).
